The values that follow come from publication PMC7862700, “An all-to-all approach to the identification of sequence-specific readers for epigenetic DNA modifications on cytosine”.

Holding throughout (assay): DAPPL (digital affinity profiling via proximity ligation, sequencing); 10 mM Tris-HCl pH 7.5, 50 mM NaCl, 1 mM DTT, 4% glycerol, room temperature, 30 min; GST-TFs on glutathione beads, 16-mer random dsDNA library, 0.1% formaldehyde crosslink after washing; high values mean tight binding
Common to all, as to conditions: protein: recombinant; tags: N-terminal GST; dsDNA, one strand shown

The target in one experiment is T1, FLI1 (Homo sapiens, UniProt Q01543 1-452).
T1 sequence: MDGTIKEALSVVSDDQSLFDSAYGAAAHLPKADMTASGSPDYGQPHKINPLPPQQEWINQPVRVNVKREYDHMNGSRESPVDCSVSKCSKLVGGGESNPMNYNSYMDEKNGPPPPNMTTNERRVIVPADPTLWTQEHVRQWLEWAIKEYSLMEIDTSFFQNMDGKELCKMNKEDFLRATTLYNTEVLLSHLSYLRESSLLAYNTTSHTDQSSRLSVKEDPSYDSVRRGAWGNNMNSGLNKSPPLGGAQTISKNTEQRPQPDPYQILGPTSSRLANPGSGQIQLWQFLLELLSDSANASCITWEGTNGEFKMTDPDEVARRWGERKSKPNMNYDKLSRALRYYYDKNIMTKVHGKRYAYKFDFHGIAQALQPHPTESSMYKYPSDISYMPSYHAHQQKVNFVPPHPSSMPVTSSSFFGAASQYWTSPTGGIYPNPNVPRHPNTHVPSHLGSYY
Put shortly:
(§1)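 Human transcription factors fused to GST were expressed in yeast, captured on glutathione beads, given DNA barcodes and pooled with a GST-only negative control. Pools were incubated with 200 nmole of a 16-mer random double-stranded DNA library in Tris/NaCl/DTT/glycerol buffer at room temperature for 30 min. They were then washed, crosslinked with 0.1% formaldehyde, proximity-ligated (BsaI/T4 ligase, 1 h, 37 °C), PCR-amplified and sequenced on an Illumina NextSeq500. Binding signal is each 6-mer's read frequency for a factor divided by its frequency for the GST control.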

For a further experiment, the target named is T2, ELK1 (Homo sapiens, UniProt P19419 1-428).
T2 sequence: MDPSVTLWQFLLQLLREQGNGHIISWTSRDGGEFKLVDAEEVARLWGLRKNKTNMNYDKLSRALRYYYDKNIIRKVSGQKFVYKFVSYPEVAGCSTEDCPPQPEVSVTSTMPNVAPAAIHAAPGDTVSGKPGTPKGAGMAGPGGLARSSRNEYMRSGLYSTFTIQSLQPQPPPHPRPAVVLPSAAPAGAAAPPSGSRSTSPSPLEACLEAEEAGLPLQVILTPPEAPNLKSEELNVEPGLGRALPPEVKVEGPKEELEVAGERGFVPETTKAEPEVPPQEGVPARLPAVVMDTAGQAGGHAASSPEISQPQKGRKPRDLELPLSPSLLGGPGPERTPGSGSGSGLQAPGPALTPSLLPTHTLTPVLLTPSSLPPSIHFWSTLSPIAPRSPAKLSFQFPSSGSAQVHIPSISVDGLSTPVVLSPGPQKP
The essentials: as §1

A further experiment concerns the target T3, GABPA (Homo sapiens, UniProt Q06546 1-454).
T3 sequence: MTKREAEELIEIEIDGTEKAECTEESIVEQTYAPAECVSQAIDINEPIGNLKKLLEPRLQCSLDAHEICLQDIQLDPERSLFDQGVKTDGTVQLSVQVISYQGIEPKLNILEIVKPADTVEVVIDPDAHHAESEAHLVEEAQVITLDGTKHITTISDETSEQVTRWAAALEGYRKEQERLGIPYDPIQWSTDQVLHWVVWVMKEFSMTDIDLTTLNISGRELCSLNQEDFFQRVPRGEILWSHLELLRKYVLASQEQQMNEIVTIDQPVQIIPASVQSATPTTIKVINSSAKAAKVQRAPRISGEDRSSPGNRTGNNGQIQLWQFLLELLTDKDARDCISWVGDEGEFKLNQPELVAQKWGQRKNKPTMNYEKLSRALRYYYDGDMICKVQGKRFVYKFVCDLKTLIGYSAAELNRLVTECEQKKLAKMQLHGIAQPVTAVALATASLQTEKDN
The essentials: as §1

The target of the next experiment is T4, ERG (Homo sapiens, UniProt P11308 1-479).
T4 sequence: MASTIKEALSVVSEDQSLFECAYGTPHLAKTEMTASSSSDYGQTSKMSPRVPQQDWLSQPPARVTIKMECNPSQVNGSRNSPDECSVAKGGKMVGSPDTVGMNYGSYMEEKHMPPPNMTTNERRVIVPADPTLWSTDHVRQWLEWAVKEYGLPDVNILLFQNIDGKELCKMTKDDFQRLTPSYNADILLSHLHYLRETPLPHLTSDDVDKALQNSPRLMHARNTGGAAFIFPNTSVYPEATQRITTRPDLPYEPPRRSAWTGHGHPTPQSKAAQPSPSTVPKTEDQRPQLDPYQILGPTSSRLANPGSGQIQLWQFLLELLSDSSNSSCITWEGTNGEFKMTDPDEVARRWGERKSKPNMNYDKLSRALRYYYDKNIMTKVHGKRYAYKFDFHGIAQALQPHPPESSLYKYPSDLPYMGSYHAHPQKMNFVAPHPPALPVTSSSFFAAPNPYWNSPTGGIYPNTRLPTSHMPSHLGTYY
The essentials:
as §1

A further experiment concerns the target ELF1 (Homo sapiens, UniProt P32519 1-619). The essentials:
as §1

In a further experiment the target is T5, EHF (Homo sapiens, UniProt Q9NZC4 1-300).
T5 sequence: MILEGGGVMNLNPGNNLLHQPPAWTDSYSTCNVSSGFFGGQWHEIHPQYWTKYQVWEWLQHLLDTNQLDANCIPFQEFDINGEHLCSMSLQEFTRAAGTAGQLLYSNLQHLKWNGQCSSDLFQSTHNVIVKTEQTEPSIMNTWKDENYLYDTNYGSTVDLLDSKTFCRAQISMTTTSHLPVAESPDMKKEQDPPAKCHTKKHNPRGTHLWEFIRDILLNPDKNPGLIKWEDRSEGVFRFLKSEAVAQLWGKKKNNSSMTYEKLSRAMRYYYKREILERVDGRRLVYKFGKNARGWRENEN
Put shortly: as §1

The target of a further experiment is SPI1 (Homo sapiens, UniProt P17947 1-270). Put shortly:
as §1

For a further experiment, the target named is SPIB (Homo sapiens, UniProt Q01892 1-262). Put shortly:
as §1

Another experiment has as its target T6, ELK3 (Homo sapiens, UniProt P41970 1-407).
T6 sequence: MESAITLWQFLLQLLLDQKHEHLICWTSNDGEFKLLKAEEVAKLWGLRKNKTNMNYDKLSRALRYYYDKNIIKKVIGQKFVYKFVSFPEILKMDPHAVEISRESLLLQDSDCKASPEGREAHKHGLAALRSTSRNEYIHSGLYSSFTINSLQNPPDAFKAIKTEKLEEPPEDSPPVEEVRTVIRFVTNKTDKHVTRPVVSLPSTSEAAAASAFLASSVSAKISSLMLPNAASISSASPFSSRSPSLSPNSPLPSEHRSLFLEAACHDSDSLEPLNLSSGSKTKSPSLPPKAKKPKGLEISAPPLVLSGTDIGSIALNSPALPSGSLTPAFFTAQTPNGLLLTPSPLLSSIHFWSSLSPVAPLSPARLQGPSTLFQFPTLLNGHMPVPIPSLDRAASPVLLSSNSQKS
The essentials: as §1

SPIB, sequence (Q01892 whole entry): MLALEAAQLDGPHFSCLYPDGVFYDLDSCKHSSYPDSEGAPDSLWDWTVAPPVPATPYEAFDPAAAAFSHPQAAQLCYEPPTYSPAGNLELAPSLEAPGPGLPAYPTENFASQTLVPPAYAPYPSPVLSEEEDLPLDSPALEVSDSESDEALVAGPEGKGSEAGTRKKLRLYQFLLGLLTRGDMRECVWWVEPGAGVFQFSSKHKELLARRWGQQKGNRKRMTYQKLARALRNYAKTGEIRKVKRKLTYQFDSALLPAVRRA
ELF1, sequence (P32519 whole entry): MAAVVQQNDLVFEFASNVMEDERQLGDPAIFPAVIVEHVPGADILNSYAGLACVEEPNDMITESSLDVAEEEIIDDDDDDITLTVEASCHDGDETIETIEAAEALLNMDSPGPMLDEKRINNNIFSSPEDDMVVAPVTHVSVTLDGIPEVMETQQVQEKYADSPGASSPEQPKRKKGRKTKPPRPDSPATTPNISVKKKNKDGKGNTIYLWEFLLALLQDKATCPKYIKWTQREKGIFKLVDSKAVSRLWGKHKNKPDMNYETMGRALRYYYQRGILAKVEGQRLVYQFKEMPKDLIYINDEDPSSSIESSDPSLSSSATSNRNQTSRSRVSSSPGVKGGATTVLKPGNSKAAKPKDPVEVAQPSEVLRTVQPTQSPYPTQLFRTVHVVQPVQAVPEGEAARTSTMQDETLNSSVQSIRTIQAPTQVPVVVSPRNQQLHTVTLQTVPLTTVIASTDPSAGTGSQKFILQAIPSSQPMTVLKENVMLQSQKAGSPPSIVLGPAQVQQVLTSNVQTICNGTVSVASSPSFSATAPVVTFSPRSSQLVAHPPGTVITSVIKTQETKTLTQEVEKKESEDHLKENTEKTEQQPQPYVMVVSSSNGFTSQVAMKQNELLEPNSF

For the sequence AACACC, the binding signal was 1.19 fold enrichment (6-mer frequency, TF over GST control) with FLI1; 1.18 fold enrichment (6-mer frequency, TF over GST control) with ELK1; 1.11 fold enrichment (6-mer frequency, TF over GST control) in the experiment with GABPA; 1.15 fold enrichment (6-mer frequency, TF over GST control) in the experiment with ERG; 1.11 fold enrichment (6-mer frequency, TF over GST control) in the experiment with ELF1; 1.12 fold enrichment (6-mer frequency, TF over GST control) with EHF. For the same sequence, the binding signal with SPI1 was 1.04 fold enrichment (6-mer frequency, TF over GST control); with SPIB it was 1.16 fold enrichment (6-mer frequency, TF over GST control).
On to GCTGAA, for which the binding signal is 1.14 fold enrichment (6-mer frequency, TF over GST control) with FLI1; 1.09 fold enrichment (6-mer frequency, TF over GST control) in the experiment with ELK1; 1.14 fold enrichment (6-mer frequency, TF over GST control) in the experiment with GABPA; 1.03 fold enrichment (6-mer frequency, TF over GST control) with ERG; 1.16 fold enrichment (6-mer frequency, TF over GST control) with ELF1; 1.1 fold enrichment (6-mer frequency, TF over GST control) with EHF. The binding signal with SPI1 was 1.06 fold enrichment (6-mer frequency, TF over GST control); with SPIB, 1.11 fold enrichment (6-mer frequency, TF over GST control).
For AACGCC, the binding signal is 1.07 fold enrichment (6-mer frequency, TF over GST control) with FLI1; 1.1 fold enrichment (6-mer frequency, TF over GST control) with ELK1; 1.08 fold enrichment (6-mer frequency, TF over GST control) with GABPA; 1.06 fold enrichment (6-mer frequency, TF over GST control) in the experiment with ERG; 1.09 fold enrichment (6-mer frequency, TF over GST control) with ELF1; 1.15 fold enrichment (6-mer frequency, TF over GST control) in the experiment with EHF. In addition, the binding signal with SPI1 is 1.06 fold enrichment (6-mer frequency, TF over GST control); with SPIB, 1.11 fold enrichment (6-mer frequency, TF over GST control).
Take GGTATA: the binding signal in the experiment with FLI1 was 1.04 fold enrichment (6-mer frequency, TF over GST control); with ELK1 it was 1.16 fold enrichment (6-mer frequency, TF over GST control); with GABPA, 1.02 fold enrichment (6-mer frequency, TF over GST control); with ERG it was 1.05 fold enrichment (6-mer frequency, TF over GST control); with ELF1, 1.09 fold enrichment (6-mer frequency, TF over GST control); in the experiment with EHF it was 1.11 fold enrichment (6-mer frequency, TF over GST control). The binding signal with SPI1 was 1.07 fold enrichment (6-mer frequency, TF over GST control); in the experiment with SPIB, 1.06 fold enrichment (6-mer frequency, TF over GST control).
As for AATCAG, the binding signal is 1.1 fold enrichment (6-mer frequency, TF over GST control) with FLI1; 1.05 fold enrichment (6-mer frequency, TF over GST control) in the experiment with ELK1; 1.19 fold enrichment (6-mer frequency, TF over GST control) with GABPA; 1.07 fold enrichment (6-mer frequency, TF over GST control) with ERG; 1.1 fold enrichment (6-mer frequency, TF over GST control) with ELF1; 1.02 fold enrichment (6-mer frequency, TF over GST control) with EHF. Besides, the binding signal with SPI1 is 1.04 fold enrichment (6-mer frequency, TF over GST control); with SPIB it was 1.19 fold enrichment (6-mer frequency, TF over GST control).
Take TCTATG: the binding signal with FLI1 was 1.12 fold enrichment (6-mer frequency, TF over GST control); with ELK1 it was 1.2 fold enrichment (6-mer frequency, TF over GST control); with GABPA, 1.21 fold enrichment (6-mer frequency, TF over GST control); with ERG it was 1.03 fold enrichment (6-mer frequency, TF over GST control); with ELF1, 1.12 fold enrichment (6-mer frequency, TF over GST control); with EHF, 1.13 fold enrichment (6-mer frequency, TF over GST control). For the same sequence, the binding signal with SPI1 was 1.09 fold enrichment (6-mer frequency, TF over GST control); with SPIB, 1.12 fold enrichment (6-mer frequency, TF over GST control).
As for CGTCTA, the binding signal with FLI1 was 1.15 fold enrichment (6-mer frequency, TF over GST control); in the experiment with ELK1, 1.26 fold enrichment (6-mer frequency, TF over GST control); with GABPA, 1.31 fold enrichment (6-mer frequency, TF over GST control); in the experiment with ERG, 1.37 fold enrichment (6-mer frequency, TF over GST control); with ELF1, 1.31 fold enrichment (6-mer frequency, TF over GST control); in the experiment with EHF it was 1.27 fold enrichment (6-mer frequency, TF over GST control). In addition, the binding signal was 1.25 fold enrichment (6-mer frequency, TF over GST control) with SPI1; 1.37 fold enrichment (6-mer frequency, TF over GST control) in the experiment with SPIB; 1.25 fold enrichment (6-mer frequency, TF over GST control) in the experiment with ELK3.
AGTGTT: the binding signal with FLI1 is 1.05 fold enrichment (6-mer frequency, TF over GST control); with ELK1, 1.16 fold enrichment (6-mer frequency, TF over GST control); with GABPA, 1.14 fold enrichment (6-mer frequency, TF over GST control); in the experiment with ERG, 1.15 fold enrichment (6-mer frequency, TF over GST control); with ELF1, 1.08 fold enrichment (6-mer frequency, TF over GST control); with EHF, 1.02 fold enrichment (6-mer frequency, TF over GST control). Besides, the binding signal with SPI1 is 1.32 fold enrichment (6-mer frequency, TF over GST control); in the experiment with SPIB it was 1.15 fold enrichment (6-mer frequency, TF over GST control).
